Test [1] is described as follows: qHTS assay to test for compound auto fluorescence at 535 nm (green) in HEK293 cells (AID 720680).
Test [2] in a line: qHTS assay to test for compound auto fluorescence at 460 nm (blue) in HEK293 cell free culture (AID 720681). In outline:
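Blue fluorescence (Ex 405/Em 460 nm, triamterene-equivalent) was read immediately after pin transfer of compound or DMSO into medium (DMEM, 10% FBS) without cells.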
(qHTS replaces the single test concentration by a dilution series.)

A short description of test [3]: qHTS assay to test for compound auto fluorescence at 535 nm (green) in HEK293 cell free culture (AID 720682). In a few lines:
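Compounds were pin-transferred into cell-free DMEM with 10% FBS, and green fluorescence was read at excitation 485 nm and emission 535 nm. Intensities were expressed as fluorescein-equivalent values.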

Test [4] is described as follows: qHTS assay to test for compound auto fluorescence at 590 nm (red) in HEK293 cell free culture (AID 720683). In outline: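 Red-channel autofluorescence of compounds in culture medium (DMEM, 10% FBS), no cells, measured at 540/590 nm. Rose Bengal sodium is the reference fluorophore for equivalence.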
Test [5] is described as follows: qHTS assay to test for compound auto fluorescence at 590 nm (red) in HepG2 cell free culture (AID 720684). In a few lines: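 Steps: dispense MEM/10% FBS medium, no cells; pin compound or DMSO vehicle; read red channel, Ex/Em 540/590 nm. Output given as Rose Bengal sodium equivalents.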
The nature of test [6]: qHTS assay to test for compound auto fluorescence at 460 nm (blue) in HepG2 cell free culture (AID 720685). In a few lines: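 Compound (23 nL) or DMSO pinned into cell-free MEM with 10% FBS; blue fluorescence read at 405/460 nm excitation/emission, expressed as auto-fluorescence equivalency to triamterene.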
The nature of test [7]: qHTS assay to test for compound auto fluorescence at 535 nm (green) in HepG2 cell free culture (AID 720686).
Test [8] in a line: qHTS assay to test for compound auto fluorescence at 460 nm (blue) in HepG2 cells (AID 720687). In outline: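 Blue-channel autofluorescence (Ex/Em 405/460 nm, triamterene-equivalent) was measured after 1 hr compound exposure at 37 C, 5% CO2. Cells were HepG2, plated overnight at 37 C in MEM plus 10% FBS.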
Test [9] addresses Glucocorticoid receptor (Homo sapiens) (UniProt P04150). Kind of test: qHTS assay to identify small molecule agonists of the glucocorticoid receptor (GR) signaling pathway (AID 720691; active means well fitted activation curve with a large enough effect in the signal ratio in the repeat runs, not every such curve was filed as active; the % refers to the signal ratio). The following applies: GR-bla HeLa, beta-lactamase reporter ratio, 18 h; activation: at 62.4 µM (top of the series). In a few lines:
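Fluorescence intensity from LiveBLAzer B/G FRET substrate (2 h, room temperature) reports beta-lactamase expression driven by the glucocorticoid response element in GR-bla HeLa cells after 18 h compound exposure at 37 C.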

Test [10] shares this target. Kind of test: qHTS assay to identify small molecule antagonists of the glucocorticoid receptor (GR) signaling pathway (AID 720692; active means well fitted inhibition curve with a large enough effect in the signal ratio in the repeat runs, not every such curve was filed as active; the % refers to the signal ratio; further: potency means the concentration at half of the fitted maximal effect). In a few lines:
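HeLa GR-bla cells; cmpd + dex 5 nM final, 18 h 37 C; LiveBLAzer B/G FRET substrate 2 h RT; fluorescence intensity read. Antagonist mode, qHTS.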

Test [11] is described as follows: qHTS assay for identifying genotoxic compounds that show differential cytotoxicity against isogenic chicken DT40 cell lines with known DNA damage response pathways - Rev3 mutant cell line (AID 743014). Further: nearly all actives have a fitted effect of over 55% in size. Further: potency means the concentration at half of the fitted maximal effect.
The nature of test [12]: qHTS assay for identifying genotoxic compounds that show differential cytotoxicity against isogenic chicken DT40 cell lines with known DNA damage response pathways - Rad54/Ku70 mutant cell line (AID 743015). Further: nearly all actives have a fitted effect of over 60% in size. Further: potency means the concentration at half of the fitted maximal effect.
Test [13] is described as follows: qHTS assay to identify small molecule antagonists of the androgen receptor (AR) signaling pathway - cell viability counter screen (AID 743033; further: nearly all actives have a fitted effect of over 45% in size).
Test [14] deals with Androgen receptor (Homo sapiens) (UniProt P10275). Put plainly: qHTS assay to identify small molecule agonists of the androgen receptor (AR) signaling pathway using the MDA cell line (AID 743040; further: nearly all actives have a fitted effect of over 20% in size). In outline:
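Cells plated, 5 h at 37C/0% CO2; compound or DMSO pinned; 16 h at 37C; ONE-Glo added; luminescence measured after 30 min at room temperature. Reporter line: MDA-kb2 with MMTV-luciferase responsive to AR and GR.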

Test [15] is described as follows: qHTS assay to identify small molecule antagonists of the androgen receptor (AR) signaling pathway using the MDA cell line - cell viability counter screen (AID 743041; further: nearly all actives have a fitted effect of over 45% in size; further: potency means the concentration at half of the fitted maximal effect). In outline: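 Cells were plated at 3,000 per well and left 5 h. Compounds in DMSO were then pinned in, followed by R1881. After 16 h at 37C, CellTiter-Fluor fluorescence gave viability.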
Test [16] has as its target Androgen receptor (Homo sapiens) (UniProt P10275). Put plainly: qHTS assay to identify small molecule antagonists of the androgen receptor (AR) signaling pathway using the MDA cell line (AID 743042; further: nearly all actives have a fitted effect of over 55% in size). In outline: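 Antagonist mode: compounds plus R1881 agonist added to MDA-kb2 AR-luc cells, incubated 16 h at 37C. Luciferase reporter luminescence quantified, with multiplexed CellTiter-Fluor readout for cell viability.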

Test [17] can be described thus: qHTS assay to identify small molecule antagonists of the glucocorticoid receptor (GR) signaling pathway - cell viability counter screen (AID 720693). Further: nearly all actives have a fitted effect of over 55% in size.
Test [18] is described as follows: qHTS assay for identifying genotoxic compounds that show differential cytotoxicity against isogenic chicken DT40 cell lines with known DNA damage response pathways - wild type cell line (AID 743012). Further: nearly all actives have a fitted effect of over 60% in size. Further: potency means the concentration at half of the fitted maximal effect. In outline: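 Wild type DT40, 300 cells/well, ~0.5 h settle at 37 C/5% CO2; compounds in DMSO added by pintool; 40 h at 37 C/5% CO2; CellTiter-Glo, 30 min RT; luminescence.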

In test [19] the target is Androgen receptor (Homo sapiens) (UniProt P10275). Put plainly: qHTS assay to identify small molecule antagonists of the androgen receptor (AR) signaling pathway (AID 743035; active means well fitted inhibition curve with a large enough effect in the signal ratio in the repeat runs, not every such curve was filed as active; the % refers to the signal ratio). In outline:
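Fluorescence from a beta-lactamase FRET substrate (LiveBLAzer B/G, 2 h, room temperature) measured inhibition of R1881-stimulated signaling in GeneBLAzer AR-UAS-bla HEK293 cells exposed to compound for 16 h at 37C.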

Test [20] shares this target. Put plainly: qHTS assay to identify small molecule agonists of the androgen receptor (AR) signaling pathway (AID 743036; active means well fitted activation curve with a large enough effect in the signal ratio in the repeat runs, with a control signal flat, not every such curve was filed as active; the % refers to the signal ratio). In a few lines: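 Activation was read as beta-lactamase FRET signal from LiveBLAzer B/G substrate, added for 2 h at room temperature. Before that, GeneBLAzer AR-UAS-bla GripTite (HEK293) cells had 16 h compound exposure at 37C.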

Each structure is given as a SMILES string. Results filed as inconclusive are left out. Calls of active or inactive are those of the source. Unless noted, the call rests on the fitted dose curve; in most records, active means well fitted curve in the direction sought with a large enough effect in the repeat runs; inconclusive means weak or mixed curves; inactive means no such curve, though single readings can be large; an effect the other way counts as inactive or inconclusive.

Androgen receptor (Homo sapiens), sequence (P10275 whole entry, looked up): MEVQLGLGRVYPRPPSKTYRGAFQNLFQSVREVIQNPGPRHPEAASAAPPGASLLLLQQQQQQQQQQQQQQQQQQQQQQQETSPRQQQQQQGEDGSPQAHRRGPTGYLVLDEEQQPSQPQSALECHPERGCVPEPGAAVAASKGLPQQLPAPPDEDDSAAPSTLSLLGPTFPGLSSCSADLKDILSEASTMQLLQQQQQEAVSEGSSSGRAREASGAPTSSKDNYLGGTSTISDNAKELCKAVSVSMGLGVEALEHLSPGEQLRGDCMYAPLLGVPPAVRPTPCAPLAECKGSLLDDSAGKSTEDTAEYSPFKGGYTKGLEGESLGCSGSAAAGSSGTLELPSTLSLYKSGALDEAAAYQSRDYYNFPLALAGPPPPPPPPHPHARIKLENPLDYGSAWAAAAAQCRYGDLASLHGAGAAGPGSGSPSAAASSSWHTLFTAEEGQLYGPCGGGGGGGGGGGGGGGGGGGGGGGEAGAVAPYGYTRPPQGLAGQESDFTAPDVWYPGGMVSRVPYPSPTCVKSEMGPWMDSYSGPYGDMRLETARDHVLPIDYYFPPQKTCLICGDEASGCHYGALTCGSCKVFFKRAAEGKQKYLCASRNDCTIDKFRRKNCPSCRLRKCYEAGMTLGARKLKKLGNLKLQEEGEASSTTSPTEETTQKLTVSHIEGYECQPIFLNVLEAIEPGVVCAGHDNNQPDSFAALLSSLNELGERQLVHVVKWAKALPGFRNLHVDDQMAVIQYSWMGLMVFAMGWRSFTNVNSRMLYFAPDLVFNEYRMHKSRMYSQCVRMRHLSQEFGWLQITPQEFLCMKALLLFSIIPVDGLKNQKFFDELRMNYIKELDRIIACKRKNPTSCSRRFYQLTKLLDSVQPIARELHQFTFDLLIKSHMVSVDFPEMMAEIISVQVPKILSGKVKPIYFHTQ
Glucocorticoid receptor (Homo sapiens), sequence (P04150 whole entry, looked up): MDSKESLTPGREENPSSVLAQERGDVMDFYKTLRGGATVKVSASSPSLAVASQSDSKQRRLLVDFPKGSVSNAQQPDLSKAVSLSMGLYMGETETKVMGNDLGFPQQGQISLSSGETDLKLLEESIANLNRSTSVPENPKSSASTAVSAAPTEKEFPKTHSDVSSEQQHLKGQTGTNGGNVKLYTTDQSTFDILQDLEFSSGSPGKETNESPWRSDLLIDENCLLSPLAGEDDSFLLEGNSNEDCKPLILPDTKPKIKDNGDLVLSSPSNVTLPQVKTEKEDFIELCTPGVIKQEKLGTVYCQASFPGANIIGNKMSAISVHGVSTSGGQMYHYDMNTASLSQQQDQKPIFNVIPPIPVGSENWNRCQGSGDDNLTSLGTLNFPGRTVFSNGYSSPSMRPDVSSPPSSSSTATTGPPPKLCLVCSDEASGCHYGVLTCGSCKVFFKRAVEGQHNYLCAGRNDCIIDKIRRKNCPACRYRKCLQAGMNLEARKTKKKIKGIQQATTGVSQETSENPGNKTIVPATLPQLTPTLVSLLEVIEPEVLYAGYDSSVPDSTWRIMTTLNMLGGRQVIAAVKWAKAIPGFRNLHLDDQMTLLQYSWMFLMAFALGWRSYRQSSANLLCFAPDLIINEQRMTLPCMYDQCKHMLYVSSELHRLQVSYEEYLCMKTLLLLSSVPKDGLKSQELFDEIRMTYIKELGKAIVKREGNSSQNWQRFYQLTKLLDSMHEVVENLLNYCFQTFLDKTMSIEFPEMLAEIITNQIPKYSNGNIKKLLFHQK

Consider `CCCCCCCCCCCCCCCCSCC(COC)COP(=O)([O-])OCC[N+](C)(C)C` (stereo unspecified), for which the Potency result in [1], in [2], in [3], in [4], in test [5] and in test [7] was “inactive” throughout. The Potency result in test [9], in [11], in [12], in [13], in test [14] and in test [15] was “inactive” in each case. The Potency result in test [16] is “inactive”. The compound was classed as inactive in [6] and in [8]. Further, the Potency in [10] was 23.9 µM (active).
On to `CCC(Cc1c(I)cc(I)c(O)c1I)C(=O)O` (stereo unspecified), for which the Potency result in test [1], in test [2], in test [3], in test [4], in test [5] and in [7] was “inactive” throughout. In addition, the Potency result in test [9], in [17], in test [18], in [11], in [12] and in test [13] was “inactive” each time. Also, the Potency result in test [19], in [20], in [14], in [15] and in test [16] was “inactive” each time. The result in test [6] and in test [8] was inactive.
Regarding `CCCCC(F)(F)[C@@]1(O)CC[C@H]2[C@@H](CC(=O)[C@@H]2CCCCCCC(=O)O)O1`, the Potency result in test [1], in [2], in [3], in test [4], in [5] and in test [7] was “inactive” in each case. The Potency entry in [9], in [17], in [18], in test [11], in [12] and in test [13] was “inactive” each time. Further, the Potency result in test [14], in [15] and in test [16] was “inactive” in each case. Also, the call in test [6] and in test [8] was inactive.
For `C=CC1=C(C)C2=CC3=NC(=C(CC(=O)[O-])C4=NC(=C(C)C4=C([O-])[O-])C=c4[n-]c(c(C)c4CC)=CC1=N2)C(CCC(=O)[O-])C3C.[Cu+2].[Na+].[Na+].[Na+]` (stereo unspecified), the Potency entry in test [1], in test [2], in [3], in test [4], in test [5] and in test [7] was “inactive” in each case. Also, the Potency result in test [9], in [17] and in test [13] was “inactive” in each case. For the same compound, the outcome in test [6] and in [8] was inactive. Besides, the Potency was 29.8 µM (active) in test [18], 23.7 µM (active) in test [11], 29.8 µM (active) in test [12] and 22.1 µM (active) in test [15].
On to `CC(C)CCC[C@@H](C)[C@H]1CC(=O)C2=C3CC[C@H]4C[C@@H](O)CC[C@]4(C)[C@H]3CC[C@@]21C`, for which the Potency result in [1], in test [2], in test [3], in [4], in test [5] and in test [7] was “inactive” in each case. Besides, the Potency result in test [9], in test [17], in test [13], in test [19], in test [20] and in [14] was “inactive” throughout. Also, the Potency result in [15] and in test [16] was “inactive” throughout. The result in [6] and in test [8] was inactive. Besides, the values for the Potency in test [18], in test [11] and in [12] were 0.596 µM (active), 0.298 µM (active) and 0.841 µM (active), respectively.
On to `CCOC(=O)Cc1cccc(-c2cc(CCCCCCc3ccc(O[C@H]4O[C@H](COC(C)=O)[C@@H](OC(C)=O)[C@H](OC(C)=O)[C@@H]4OC(C)=O)c(-c4cccc(CC(=O)OCC)c4)c3)ccc2O[C@H]2O[C@H](COC(C)=O)[C@@H](OC(C)=O)[C@H](OC(C)=O)[C@@H]2OC(C)=O)c1`, for which the Potency result in test [1], in test [2], in test [3], in test [4], in test [5] and in [7] was “inactive” in each case. The Potency entry in test [9], in test [17], in test [18], in [11], in test [12] and in [13] was “inactive” throughout. In test [15], the Potency result is “inactive”. The outcome in [6] and in test [8] was inactive.

(Values after PubChem BioAssay (Tox21).)
